Inconclusive results are not listed. Activity calls are given as the source filed them. Unless noted, the call rests on the fitted dose curve; in most records, active means well fitted curve in the direction sought with a large enough effect; inconclusive means small, poorly fitted or top-dose-only effect, or another doubt; inactive means no such curve, though single readings can be large; an effect the other way counts as inactive or inconclusive. *1 amine or outer side, *2 acyl side, *3 side chain or, on linkers, in order; H or OH if unused. Where a SMILES comes first, the peptide text is derived from it. Bridges are numbered along the chain shown (N, C = ends). [ ]: non-standard residue; d: D form. The star is where a group is joined. ξ: configuration not given here. X10 = NC1=NCCC(C(N[*:1])C(=O)[*:2])N1; ΔAla(3-NHCONH2) = NC(=O)NC=C(N)C(=O)O; ξβ3hOrn = NCCCC(N)CC(=O)*; Dap = NC[CH](N)C(=O)O
Key:
[1] = qHTS to identify inhibitors of the type 1 interferon - major histocompatibility complex class I in skeletal muscle: primary screen against the NCATS Pharmaceutical Collection (AID 1347407);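 further: luminescence of HiBiT knocked into endogenous HLA-B as interferon-induced MHC class I level; on the % scale 0 is the no-effect control and ±100 the full control effect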
Outline: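 Cells were seeded with 4 ng/ml IFN-beta, incubated 1 h, then dosed with compounds over eight 1:5 steps up to 46 uM final. After 24 h at 37 C, HiBiT lytic reagent was added and luminescence read after 10 min lysis in the dark.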

[2] = biological target: Protein phosphatase 1D (Homo sapiens) (UniProt O15297); assay: RapidFire Mass Spectrometry qHTS Assay for Modulators of WT P53-Induced Phosphatase 1 (WIP1) (AID 1347424);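 further: series mostly up to about 63 µM; plate controls were DMSO wells for no effect and GSK830371 inhibitor control at 10 µM for full effect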
Chain of Protein phosphatase 1D (Homo sapiens) (O15297 whole entry, looked up): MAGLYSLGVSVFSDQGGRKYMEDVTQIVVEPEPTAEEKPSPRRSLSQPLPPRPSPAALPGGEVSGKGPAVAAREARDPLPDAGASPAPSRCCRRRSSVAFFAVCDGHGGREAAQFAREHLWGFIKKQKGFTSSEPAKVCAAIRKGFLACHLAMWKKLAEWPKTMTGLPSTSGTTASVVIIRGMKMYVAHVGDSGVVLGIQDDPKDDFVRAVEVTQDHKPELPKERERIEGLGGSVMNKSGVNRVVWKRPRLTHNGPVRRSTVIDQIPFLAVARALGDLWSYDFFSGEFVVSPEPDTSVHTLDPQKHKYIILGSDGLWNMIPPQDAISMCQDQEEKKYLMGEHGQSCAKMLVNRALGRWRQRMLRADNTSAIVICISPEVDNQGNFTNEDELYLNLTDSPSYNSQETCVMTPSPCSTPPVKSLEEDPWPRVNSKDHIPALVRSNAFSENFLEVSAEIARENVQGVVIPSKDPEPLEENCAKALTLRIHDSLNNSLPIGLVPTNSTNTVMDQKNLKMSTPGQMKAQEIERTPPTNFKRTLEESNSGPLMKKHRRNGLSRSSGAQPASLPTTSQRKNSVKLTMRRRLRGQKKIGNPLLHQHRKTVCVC
Outline: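 RapidFire MS readout of dephosphorylated VEPPL-S-QETFS product, with 1 uM isotope-labelled peptide standard. Reaction: 10 nM WIP1, 2 uM phosphopeptide substrate, 5 min, room temperature, after 1 h compound preincubation; stopped with 0.5% formic acid.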

[3] = biological target: Protein phosphatase 1D (Homo sapiens) (UniProt O15297); assay: Rhodamine-PBP qHTS Assay for Modulators of WT P53-Induced Phosphatase 1 (WIP1) (AID 1347425); further: % of control where 0% means no effect
Outline: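 WIP1 (5 nM final) was preincubated with compound for 1 hour at room temperature. It then dephosphorylated 10 uM VEPPL-pS-QETFS peptide in Tris-HCl pH 7.5 with 30 mM MgCl2. Released Pi was detected by 10 uM Rh-PBP fluorescence (ex 525/em 598 nm) read at 1-min intervals for 11 min, as delta f1 - f0.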

[4] = Primary qHTS for inhibitors of La Crosse Virus (LACV) - induced cell death in SH-SY5Y cells (AID 1508616);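 further: top concentration of the series differs between compounds; 0% = infected DMSO wells and 100% = uninfected DMSO wells; higher means more rescue of cells from virus-induced death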
Outline: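 Screening measures cell viability in LACV-infected SH-SY5Y cultures. Compound was added before virus (0.01 MOI), and ATP was detected by luminescence 6 days later.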

[5] = biological target: Calcium and integrin-binding protein 1 (Homo sapiens) (UniProt Q99828); assay: Primary qHTS for Identification of Calcium Integrin Binding Protein 1 (CIB1) Competitor (AID 1508620);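 further: GST tagged CIB1 binding a fluorescein labelled alphaIIb integrin peptide tracer; top concentration of the series differs between compounds; on the % scale 0 is the no-effect control and ±100 the full control effect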
Chain of Calcium and integrin-binding protein 1 (Homo sapiens) (Q99828 whole entry, looked up): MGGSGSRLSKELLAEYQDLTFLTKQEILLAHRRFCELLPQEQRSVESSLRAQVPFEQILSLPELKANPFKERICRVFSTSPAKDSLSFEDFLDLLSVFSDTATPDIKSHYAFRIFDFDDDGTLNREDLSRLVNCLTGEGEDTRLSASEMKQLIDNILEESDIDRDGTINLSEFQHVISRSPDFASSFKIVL
Outline: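 Fluorescence polarization competition: GST-tagged CIB1 (1 uM final) preincubated with compound 15 min at room temperature, then FITC-labelled alphaIIb peptide (100 nM final) added. After 15 min at room temperature, polarization read at Ex 480/Em 540.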

[6] = Primary qHTS for small molecule stabilizers of the endoplasmic reticulum resident proteome: Secreted ER Calcium Modulated Protein (SERCaMP) assay (AID 1508630); further: on the % scale 0 is the no-effect control and ±100 the full control effect
Outline: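 The SH-SY5Y reporter protocol was run at 3 concentrations up to 38.3 uM (primary) or 11 concentrations (follow-up): 16 h compound, 100 nM thapsigargin for 4 h, then extracellular luciferase luminescence.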

[7] = A High-Content qHTS Against Drug Library for the Identification of Small Molecules that Inhibit DYT1 Early Onset Primary Dystonia-Associated Cell Pathology (AID 1645839; calls by dose curve; further: series mostly up to about 46 µM)
Outline: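 Cells were seeded and left for 24 h, then dosed with compound alongside tetracycline induction of mutant EGFP-TorsinA. They were incubated for 48 h, fixed in 4% paraformaldehyde, permeabilized and imaged for mislocalization (%pathology) and cell count.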

C[C@H](CN1CCCC1)C(=O)c1ccc(C(F)(F)F)cc1
inactive: Potency [1] | Potency [2] | outcome [3] | outcome [4] | Potency [5] | Potency [6] | Potency [7]

CC(=O)OCC(=O)Nc1cc(C#N)cc(NC(=O)COC(C)=O)c1Cl
inactive: Potency [1] | Potency [2] | outcome [3] | outcome [4] | Potency [5] | Potency [6] | Potency [7]

CC(C)C(=O)OCc1cccc(OC(=O)[C@@H]2N3C(=O)[C@@H](NC(=O)Cc4ccccc4)[C@H]3SC2(C)C)c1
inactive: Potency [1] | Potency [2] | outcome [3] | outcome [4] | Potency [5] | Potency [6] | Potency [7]

CC(C)(Oc1ccc(Cl)cc1)C(=O)OCCCOC(=O)C(C)(C)Oc1ccc(Cl)cc1
inactive: Potency [1] | Potency [2] | outcome [3] | outcome [4] | Potency [5] | Potency [6] | Potency [7]

COc1cc2nc(Cl)nc(N)c2cc1OC
inactive: Potency [1] | Potency [2] | outcome [3] | outcome [4] | Potency [5] | Potency [6] | Potency [7]

CC(C)C[C@H](NC(=O)CNC(=O)[C@H](Cc1ccc(O)cc1)NC(=O)[C@H](CO)NC(=O)[C@H](Cc1c[nH]c2ccccc12)NC(=O)[C@H](Cc1cnc[nH]1)NC(=O)[C@@H]1CCC(=O)N1)C(=O)N[C@@H](CCCN=C(N)N)C(=O)N1CCC[C@H]1C(=O)NCC(N)=O (stereo in doubt)
inactive: Potency [1] | Potency [2] | outcome [3] | outcome [4] | Potency [5] | Potency [7]

COc1ccc([C@@H]2Sc3ccccc3NC(=O)[C@@H]2O)cc1
inactive: Potency [1] | Potency [2] | outcome [3] | outcome [4] | Potency [5] | Potency [6] | Potency [7]

CCCCCCn1c(=O)c2c(ncn2C)n(C)c1=O
inactive: Potency [1] | Potency [2] | outcome [3] | outcome [4] | Potency [5] | Potency [6] | Potency [7]

O=C(C1CCCCC1)N1CC(=O)N2CCCc3ccccc3C2C1 (stereo not drawn)
inactive: Potency [1] | Potency [2] | outcome [3] | outcome [4] | Potency [5] | Potency [7]

Nc1nnnn1-c1ccccc1
inactive: Potency [1] | Potency [2] | outcome [3] | outcome [4] | Potency [5] | Potency [7]

NCCCC(N)CC(=O)NCC1NC(=O)C(CO)NC(=O)C(N)CNC(=O)C(C2CCN=C(N)N2)NC(=O)C(=CNC(N)=O)NC1=O (stereo not drawn) (H-[Dap]S[Dap](ξβ3hOrn)[ΔAla(3-NHCONH2)][X10]; lactam 1-C; configuration not given here)
inactive: activity change, negative = inhibition [1] -9.07% [at 0.727 µM] | activity change, negative = inhibition [2] 2.35% [at 0.505 µM] | activity change, negative = inhibition [3] 11.7% [at 0.575 µM] | activity change [4] 8.73% [at 0.0343 µM] | activity change, negative = inhibition [5] -1.21% [at 1.07 µM] | % pathology change, negative = correction [7] -14.9% [at 0.369 µM]

COc1ccc2cc(C=O)ccc2c1
inactive: Potency [1] | Potency [2] | outcome [3] | outcome [4] | Potency [5] | Potency [7]

CN1C(CSCC(F)(F)F)Nc2cc(Cl)c(S(N)(=O)=O)cc2S1(=O)=O (stereo not drawn)
inactive: Potency [1] | Potency [2] | outcome [3] | outcome [4] | Potency [5] | Potency [7]

N#CSCC(=O)O
inactive: Potency [1] | Potency [2] | outcome [3] | outcome [4] | Potency [5] | Potency [7]

CC(=O)O[C@@H]1C(=O)O[C@@H]2[C@H]1OC(=O)[C@@H]2OC(C)=O
inactive: Potency [1] | Potency [2] | outcome [3] | outcome [4] | Potency [5] | Potency [7]

CCC1(c2cnc[nH]2)Cc2ccccc2C1
inactive: Potency [1] | Potency [2] | outcome [3] | outcome [4] | Potency [5] | Potency [7]

NC(=O)COCCN1CCN(C(c2ccccc2)c2ccc(Cl)cc2)CC1 (stereo not drawn)
inactive: Potency [1] | Potency [2] | outcome [3] | outcome [4] | Potency [5] | Potency [7]

Nc1ccc(C(=O)OCC(O)CO)cc1 (stereo not drawn)
inactive: Potency [1] | Potency [2] | outcome [3] | outcome [4] | Potency [5] | Potency [7]

C1N2CN3CN1CN(C2)C3
inactive: Potency [1] | Potency [2] | outcome [3] | outcome [4] | Potency [5] | Potency [7]

Cc1cc(O)c(C)c(C)c1O
inactive: Potency [1] | Potency [2] | outcome [3] | outcome [4] | Potency [5] | Potency [7]

O=P(O)(O)OCC(O)CO (stereo not drawn)
inactive: Potency [1] | Potency [2] | outcome [3] | outcome [4] | Potency [5] | Potency [7]

Cc1ccc(C(=O)C(=O)O)cc1C
inactive: Potency [1] | Potency [2] | outcome [3] | outcome [4] | Potency [5] | Potency [7]

O=C1CC[C@H](C(=O)N2CCCCC2)N1
inactive: Potency [1] | Potency [2] | outcome [3] | outcome [4] | Potency [5] | Potency [7]

CC(=O)OC[C@H]1O[C@@H](OC(C)=O)[C@H](OC(C)=O)[C@@H]1OC(C)=O
inactive: Potency [1] | Potency [2] | outcome [3] | outcome [4] | Potency [5] | Potency [7]

c1ccc2occc2c1
inactive: Potency [1] | Potency [2] | outcome [3] | outcome [4] | Potency [5] | Potency [7]

CNC(=O)c1c(I)c(NC(C)=O)c(I)c(C(=O)O)c1I
inactive: Potency [1] | Potency [2] | outcome [3] | outcome [4] | Potency [5] | Potency [7]

CC(COc1ccccc1)NN (stereo not drawn)
inactive: Potency [1] | Potency [2] | outcome [3] | outcome [4] | Potency [5] | Potency [7]

COc1ccc(/C(C)=C/C(=O)O)c(OC)c1
inactive: Potency [1] | Potency [2] | outcome [3] | outcome [4] | Potency [5] | Potency [7]

CCO[C@H](Cc1ccc(OCCc2ccc(OS(C)(=O)=O)cc2)cc1)C(=O)O
inactive: Potency [1] | Potency [2] | outcome [3] | outcome [4] | Potency [5] | Potency [7]

CCOC(=O)c1ccc(OCCN2C[C@H](O)[C@@H](O)[C@H](O)[C@H]2CO)cc1
inactive: Potency [1] | Potency [2] | outcome [3] | outcome [4] | Potency [5] | Potency [7]

CCOC(=O)c1cc(=O)c2c(OCC(COc3cccc4oc(C(=O)OCC)cc(=O)c34)OC(=O)[C@@H](N)CCCCN)cccc2o1
inactive: Potency [1] | Potency [2] | outcome [3] | outcome [4] | Potency [5] | Potency [7]

— PubChem BioAssay (NCATS)
